Most compounds without a hit are left out; they make up all but 28% or so of the library.
CYP2C9 inh – human CYP2C9 inhibition; P11712; actives 20% (n = 96,000); CYP2C9 Supersomes, luciferin-H conversion, luminescence; inhibition, % at 5 µM;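 active means blocking of liver enzyme CYP2C9 beyond about 50% at 5 µM, limit read from the data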
Target sequence (P11712 whole entry, looked up): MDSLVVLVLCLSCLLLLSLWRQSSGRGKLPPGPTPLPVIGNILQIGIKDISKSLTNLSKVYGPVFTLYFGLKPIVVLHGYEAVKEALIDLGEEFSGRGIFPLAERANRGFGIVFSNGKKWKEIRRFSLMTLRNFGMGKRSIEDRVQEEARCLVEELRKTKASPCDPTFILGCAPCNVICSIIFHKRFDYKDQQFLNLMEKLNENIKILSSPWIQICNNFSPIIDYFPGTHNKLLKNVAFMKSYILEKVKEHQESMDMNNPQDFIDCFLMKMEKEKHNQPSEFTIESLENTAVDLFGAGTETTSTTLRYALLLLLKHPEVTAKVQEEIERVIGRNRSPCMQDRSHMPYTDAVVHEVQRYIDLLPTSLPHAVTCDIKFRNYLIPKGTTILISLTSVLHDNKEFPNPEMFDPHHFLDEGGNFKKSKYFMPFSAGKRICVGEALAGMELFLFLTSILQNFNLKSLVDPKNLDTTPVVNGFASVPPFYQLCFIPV
CYP2C19 activ – activators of human cytochrome P450 2C19 | 96,000 tested, under 10 active | activation factor at 5 µM | AID 1025 | recombinant CYP2C19, luciferin-H EGE luminescence; stronger effect = higher value; 0 = fully inhibited enzyme, 1 = untreated enzyme | P33261;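 active means activation factor of at least 2 at 5 µM in the primary screen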
CYP2C9 act – CYP2C9 (human) activation; P11712; recombinant CYP2C9, luciferin-H conversion, luminescence; stronger effect = higher value; factor 1 = untreated enzyme, 0 = blocked; activation factor at 5 µM; actives 1.4% (n = 96,000);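 active means activation factor of 2 or more for CYP2C9 at a 5 µM dose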
CYP2C19 inhib – inhibitors of human CYP2C19. AID 778. P33261. inhibition, % at 5 µM. actives 21% (n = 96,000). CYP2C19 Supersomes, luciferin-H EGE luminescence, 30 min;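 active means CYP2C19 inhibition above a set limit at 5 µM in the primary screen, cut at about 50% in these data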
hDAT+cocaine – human DAT dopamine uptake with cocaine, either direction. actives 1.3% (n = 110,000). B-score at 10 µM. AID 449768. LLC-PK1 hDAT cells, [14C]-dopamine uptake with cocaine IC80; actives deviate in either direction. Q01959;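 active means Z score or B-score, a plate-position-corrected score, falls beyond the plate's 99.7% confidence bounds, in either direction; inactive means both scores lie inside the 99.7% bounds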
D1 allo mod – D1 dopamine receptor (human) allosteric modulation | HEK293 D1, CRE-luciferase, dopamine EC30 potentiation; actives deviate in either direction | actives 5.9% (n = 58,000) | B-score at 10 µM;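 active means luminescence count or its row- and column-corrected plate score outside the 99.7% band of the plate's sample wells, on either side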
Large screens that a line does not name were inactive.

O=C(O)c1ccc(-n2nnnc2Oc2cccc3cccnc23)cc1	none (no result: D1 allo mod)
COc1ccc2nc(NC(=O)C3CCCN(S(=O)(=O)c4cccs4)C3)sc2c1 (configuration not stated)	none (no result: D1 allo mod)
CC(=O)C1=C(C)NC(SCC(=O)c2ccc(Cl)cc2)=C(C#N)C1c1ccco1 (configuration not stated)	CYP2C9 inh 97.2, CYP2C19 inhib 100.1
COc1ccccc1CNC(=O)CN(C)CC(=O)Nc1cccc(F)c1	CYP2C9 inh 85, CYP2C19 inhib 92
CC1(C)Oc2cc3oc(-c4cc(O)cc(O)c4)cc3cc2CC1O (configuration not stated)	none (no result: CYP2C9 inh, CYP2C19 activ, CYP2C9 act, CYP2C19 inhib, D1 allo mod)
COc1ccc(S(=O)(=O)N(CC(=O)NCc2ccco2)c2ccccc2)cc1OC	CYP2C19 inhib 91
O=C(CSc1nc2ccccc2o1)N1CCN(C(=O)c2ccco2)CC1	none
CC(C)c1cc(NCC2CCCO2)n2c(nc3ccccc32)c1C#N (configuration not stated)	CYP2C9 inh 73 (no result: D1 allo mod)
CC(=O)c1c(C)cc(C)c(CSc2nnc(-c3ccco3)o2)c1C	CYP2C9 inh 51.2
CC1(C)CC(NC(=O)C23CCC(C)(/C(=N/O)C2)C3(C)C)CC(C)(C)N1 (configuration not stated)	none (no result: D1 allo mod)
COc1ccc(C(=O)Oc2ccc(/C=N/O)cc2)cc1	none
O=C(Nc1nnc(-c2ccco2)s1)C1CC1	none
COc1ccccc1C1CC(c2ccc(Cl)cc2)Nc2nc(N)nn21 (configuration not stated)	CYP2C19 inhib 50 (no result: D1 allo mod)
Cc1cc(C)c(C#N)c(SCC(=O)OC2CCCCC2)n1	CYP2C9 inh 60, CYP2C19 inhib 66
Cc1ccc(-c2nn[nH]n2)cc1	hDAT+cocaine -8.16 (no result: D1 allo mod)
O=C(NCc1ccccn1)C(C(=O)c1ccc(F)cc1)n1ccccc1=O (configuration not stated)	none
O=C1CC(=C2c3ccccc3-c3ccccc32)C(=O)N1CCN1CCN(c2cccc(Cl)c2)CC1	none (no result: CYP2C9 inh, CYP2C19 activ, CYP2C9 act, CYP2C19 inhib, D1 allo mod)
Cc1noc2c1C(c1ccc(N(C)C)cc1)C1=C(CC(C)(C)CC1=O)N2 (configuration not stated)	CYP2C19 inhib 76 (no result: D1 allo mod)
COCCCn1c2nc3ccccc3nc2c2c(=O)n(-c3ccccc3OC)cnc21	CYP2C19 inhib 54
CC(=C1C2C=CC1C1C(=O)NC(=O)C21)c1ccccc1 (configuration not stated)	CYP2C19 inhib 79
Cc1csc(SCC(=O)NCc2cccs2)n1	none
Cc1ccsc1C(=O)N1CC(=O)Nc2ccccc21	none
Cc1cc(C)c(C#N)c(N2CCN(Cc3ccccc3)CC2)n1	CYP2C9 inh 50, CYP2C19 inhib 62 (no result: D1 allo mod)
COc1ccc(OC)c(-c2cc(C(=O)NCCCn3ccnc3)no2)c1	CYP2C19 inhib 75
CC(=O)Nc1cccc(-c2csc(Nc3ccccn3)n2)c1	hDAT+cocaine 2.5 (no result: D1 allo mod)
Cc1ccc(-c2ccc(CCC(=O)O)n2-c2ccc(O)cc2)cc1	none (no result: hDAT+cocaine, D1 allo mod)
Cc1ccc(-c2csc(NC(=O)c3cccc([N+](=O)[O-])c3)n2)cc1	none (no result: D1 allo mod)
O=C(NCc1ccccc1)c1c[nH]c2ccc(S(=O)(=O)Nc3ccc4c(c3)OCCO4)cc2c1=O	CYP2C9 inh 89
C/C(N)=C(/C#N)C(=O)CSc1nnnn1-c1ccccc1	CYP2C19 inhib 64 (no result: D1 allo mod)
CC(=O)N1CCN(c2ccc(Oc3nnnn3-c3ccccc3)cc2)CC1	none
Cc1ccc(OCc2nc(-c3ccccc3)no2)c(C)c1	CYP2C9 inh 59, CYP2C19 inhib 72
CN(C(=O)CSc1ccccc1C(=O)O)C1CCCCC1	none (no result: D1 allo mod)
O=C(c1ccccc1)c1ccc2ccccc2n1	CYP2C19 inhib 69.3 (no result: D1 allo mod)
CC(C)C1CC(O)(C2(O)CCCCC2)ON1 (configuration not stated)	none
CCCn1c2ccccc2c2nnc(SC(CC)C(=O)Nc3sc4c(c3C#N)CCCC4)nc21 (configuration not stated)	CYP2C9 inh 89.1, CYP2C19 inhib 70.4 (no result: D1 allo mod)
O=C(CN(C(=O)CCC(=O)Nc1ccccn1)c1ccc2c(c1)OCO2)NCc1ccco1	none (no result: D1 allo mod)
CC(=O)Cc1nsc(NC(=O)c2cc(-c3ccccc3Cl)oc2C)n1	none
CC(=O)c1c(C)[nH]c(C(=O)CSc2nnc(CN3CCCCCC3=O)n2-c2ccccn2)c1C	none
CCCc1[nH]n(-c2nc3ccccc3s2)c(=O)c1C=NCC(C)C	CYP2C9 inh 51.4, hDAT+cocaine 4.45 (no result: D1 allo mod)
Cc1ccc(-c2cc(C(=O)NCC3CCCO3)no2)cc1 (configuration not stated)	none
CC(C)C[C@H](NC(=O)OC(C)(C)C)c1nnc(SCC(=O)Nc2ccc(Br)cc2)o1	CYP2C19 inhib 65
COc1cc(C)nc(OCCNC(=O)COc2ccc(Cl)cc2Cl)n1	CYP2C9 inh 63, CYP2C19 inhib 73
c1ccc(Cn2nnc(CNc3ccccc3)c2-c2c(CNc3ccccc3)nnn2Cc2ccccc2)cc1	none (no result: CYP2C9 inh, CYP2C19 activ, CYP2C9 act, CYP2C19 inhib, D1 allo mod)
CNC(=O)CN(C)S(=O)(=O)c1ccc(OC)c(Cl)c1	none
COc1ccc(NC2CC(=O)NC2=O)cc1 (configuration not stated)	none
CCOC(=O)c1nnc(-c2cccs2)nc1Oc1ccccc1C(=O)OC	CYP2C9 inh 95, CYP2C19 inhib 83 (no result: D1 allo mod)
CCCCCCN(C(=O)CCCCCN1C(=O)NC(c2ccc(-c3ccccc3)cc2)C(C(=O)OCc2ccccc2)=C1C)C(C(=O)NCCCC)c1ccc(O)c(C(=O)OC)c1 (configuration not stated)	none (no result: CYP2C9 inh, CYP2C19 activ, CYP2C9 act, CYP2C19 inhib, D1 allo mod)
N#CC1=C(SCC(=O)c2ccc(Br)cc2)NC2=C(C(=O)CCC2)C1c1ccco1 (configuration not stated)	CYP2C9 inh 98.8, CYP2C19 inhib 99.2 (no result: hDAT+cocaine, D1 allo mod)
Cc1cccc(OC(=O)C2C(c3ccccc3)C(C(=O)O)C2c2ccccc2)c1 (configuration not stated)	CYP2C9 inh 59.3 (no result: D1 allo mod)
Cc1csc(NC(=O)CSc2nc(C)cs2)n1	CYP2C19 inhib 57.8
Cn1cccc1Cc1nnc(SCC(=O)Nc2ccc3c(c2)OCCO3)n1CCc1ccccc1	hDAT+cocaine 2.54
O=C(COC(=O)C1CC2C=CC1C2)NCc1ccco1 (configuration not stated)	CYP2C19 inhib 64.0
O=C(NCc1ccc2c(c1)OCO2)c1cc(-c2ccccc2)nn1CC1CC(c2cccnc2)=NO1 (configuration not stated)	none (no result: CYP2C9 inh, CYP2C19 activ, CYP2C9 act, CYP2C19 inhib, D1 allo mod)
NC(=O)C1(N2CCCCC2)CCN(C2CC(=O)NC2=O)CC1 (configuration not stated)	none (no result: CYP2C9 inh, CYP2C19 activ, CYP2C9 act, CYP2C19 inhib, D1 allo mod)
CCOC(=O)c1cn(CC(=O)Nc2cccc(Cl)c2C)nn1	none (no result: D1 allo mod)
O=C(CSc1nc2c(c(=O)n1-c1ccc(Br)cc1)SCC2)Nc1nccs1	CYP2C19 inhib 61
O=C(NCc1ccccc1)c1cnsn1	none

From PubChem BioAssay
